These results are taken from ChEMBL document CHEMBL2218924, “A broad activity screen in support of a chemogenomic map for kinase signalling research and drug discovery” (Biochem J, 2013).

The structures appear in SMILES notation.

The target of this experiment is Death-associated protein kinase 1 (Homo sapiens) (UniProt P53355). The settings on record: at 1 µM.
Sequence of Death-associated protein kinase 1 (Homo sapiens) (P53355 whole entry, looked up): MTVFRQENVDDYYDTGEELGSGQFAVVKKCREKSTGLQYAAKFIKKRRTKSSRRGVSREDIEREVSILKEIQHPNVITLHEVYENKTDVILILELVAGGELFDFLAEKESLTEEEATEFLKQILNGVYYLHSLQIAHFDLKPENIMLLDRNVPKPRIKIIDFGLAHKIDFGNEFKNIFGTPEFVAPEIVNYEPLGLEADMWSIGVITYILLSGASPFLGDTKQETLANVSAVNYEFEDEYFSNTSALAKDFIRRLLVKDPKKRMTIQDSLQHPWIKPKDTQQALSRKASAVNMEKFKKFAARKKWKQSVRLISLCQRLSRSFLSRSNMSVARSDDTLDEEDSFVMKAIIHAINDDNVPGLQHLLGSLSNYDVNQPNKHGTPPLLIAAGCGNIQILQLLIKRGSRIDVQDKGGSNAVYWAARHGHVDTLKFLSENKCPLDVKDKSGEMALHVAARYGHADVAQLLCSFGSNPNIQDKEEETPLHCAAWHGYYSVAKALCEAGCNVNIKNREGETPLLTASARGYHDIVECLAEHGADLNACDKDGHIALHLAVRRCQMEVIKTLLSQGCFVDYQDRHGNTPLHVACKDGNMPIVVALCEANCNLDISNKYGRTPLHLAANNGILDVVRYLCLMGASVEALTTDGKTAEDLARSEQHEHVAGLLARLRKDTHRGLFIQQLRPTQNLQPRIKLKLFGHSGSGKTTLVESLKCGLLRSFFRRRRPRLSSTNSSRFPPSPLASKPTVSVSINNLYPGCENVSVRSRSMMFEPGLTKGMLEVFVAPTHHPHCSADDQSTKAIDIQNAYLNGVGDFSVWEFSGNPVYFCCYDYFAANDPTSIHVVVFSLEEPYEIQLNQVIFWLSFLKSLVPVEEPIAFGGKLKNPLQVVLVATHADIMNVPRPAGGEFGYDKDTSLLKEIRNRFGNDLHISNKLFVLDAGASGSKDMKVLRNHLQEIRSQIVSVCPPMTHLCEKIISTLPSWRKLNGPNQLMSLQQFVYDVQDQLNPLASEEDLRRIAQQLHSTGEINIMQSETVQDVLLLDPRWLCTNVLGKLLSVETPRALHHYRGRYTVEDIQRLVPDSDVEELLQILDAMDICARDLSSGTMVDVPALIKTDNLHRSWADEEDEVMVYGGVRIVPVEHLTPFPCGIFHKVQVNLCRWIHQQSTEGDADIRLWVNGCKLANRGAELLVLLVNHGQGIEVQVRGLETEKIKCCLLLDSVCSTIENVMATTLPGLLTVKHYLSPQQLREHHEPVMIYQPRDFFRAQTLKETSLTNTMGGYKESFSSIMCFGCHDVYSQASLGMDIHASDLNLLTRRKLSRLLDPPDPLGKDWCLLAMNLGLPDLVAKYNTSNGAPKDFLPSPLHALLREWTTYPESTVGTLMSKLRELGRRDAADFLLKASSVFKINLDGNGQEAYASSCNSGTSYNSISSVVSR
For `O=C1Nc2ccc(Cl)cc2/C1=C/c1cc(Cl)c(O)c(Cl)c1`, the residual activity (commonly what remains of the control signal, in per cent) worked out at 79%.

In turn, `Nc1nc(Nc2ccc(S(N)(=O)=O)cc2)nn1C(=O)c1c(F)cccc1F` showed a residual activity of 97%.

As for `c1ccc2c(-c3ccncc3)c[nH]c2c1`, the residual activity amounted to 85%.

`Cc1cc(Nc2nc(-c3ccccc3)nc3ccccc23)n[nH]1` came in with a residual activity of 59%.

`CN(C)S(=O)(=O)c1ccc2c(c1)/C(=C/c1cc3c([nH]1)CCCC3)C(=O)N2` yielded a residual activity of 90%.

In turn, `CC(C)N(CCC(=O)c1ccc2ccccc2c1)Cc1ccccc1` had a residual activity of 86%.

`CC#CC(=O)Nc1cc2c(Nc3ccc(F)c(Cl)c3)ncnc2cn1`: the residual activity worked out at 88%.

Molecule `Nc1ncnc2c1cnn2-c1ccccc1` gave a residual activity of 84%.

Regarding `Cn1cc(/C=C2\C(=O)Nc3ccc(S(N)(=O)=O)cc32)c2ccccc21`, the residual activity came out at 94%.

Take `Cc1cc2ncc(-c3ccccc3)nc2cc1C`: the residual activity worked out at 92%.

The molecule `Cn1cnc2cc3c(Nc4cccc(Br)c4)ncnc3cc21` returned a residual activity of 94%.

`Cc1cccc(-c2[nH]c(C(C)(C)C)nc2-c2ccc3c(c2)OCO3)n1`: the residual activity was found to be 79%.

In turn, `Cn1sc(=O)n(Cc2ccccc2)c1=O` returned a residual activity of 80%.
